ClpP mod: qHTS Assay for Activators of ClpP. ATP-dependent Clp protease proteolytic subunit (Bacillus subtilis (strain 168)), P80244. purified B. subtilis ClpP, FRET peptide cleavage, 20 min. Potency, µM (titrated, usually from 57.5 µM). 340,000 compounds, 1.9% hits; active = well fitted falling curve with a large enough effect; inconclusive = small, poorly fitted or top-dose-only effect; inactive = no such curve, though single readings can be large or run the other way; also: the source files actives as falling curves though it sought activators and does not explain the sign; nearly all actives have a fitted effect of over 65% in size
Target sequence (P80244 whole entry, looked up): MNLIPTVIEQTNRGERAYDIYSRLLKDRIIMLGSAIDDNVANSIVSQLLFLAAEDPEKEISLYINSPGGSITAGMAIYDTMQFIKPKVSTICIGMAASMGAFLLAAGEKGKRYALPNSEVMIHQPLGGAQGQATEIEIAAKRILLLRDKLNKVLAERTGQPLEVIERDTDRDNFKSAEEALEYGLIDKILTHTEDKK
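Buffer: 100 mM Tris/HCl pH8, 100 mM KCl, 0.05% low protease BSA, 2.5% glycerol, 0.01% Tween-20. ClpP 10 microg/mL final; 20 min RT; delta FRET normalized to ADEP and DMSO controls.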
Eya2 phos inh: blocks the phosphatase activity of human Eya2; O00167; AID 488837; recombinant Eya2, OMFP fluorescence dephosphorylation (OMFP is methylfluorescein phosphate); Potency, µM (titrated, usually from 76.9 µM), usual class: inhibitors; 330,000 compounds, 0.006% hits
Target sequence (O00167 whole entry, looked up): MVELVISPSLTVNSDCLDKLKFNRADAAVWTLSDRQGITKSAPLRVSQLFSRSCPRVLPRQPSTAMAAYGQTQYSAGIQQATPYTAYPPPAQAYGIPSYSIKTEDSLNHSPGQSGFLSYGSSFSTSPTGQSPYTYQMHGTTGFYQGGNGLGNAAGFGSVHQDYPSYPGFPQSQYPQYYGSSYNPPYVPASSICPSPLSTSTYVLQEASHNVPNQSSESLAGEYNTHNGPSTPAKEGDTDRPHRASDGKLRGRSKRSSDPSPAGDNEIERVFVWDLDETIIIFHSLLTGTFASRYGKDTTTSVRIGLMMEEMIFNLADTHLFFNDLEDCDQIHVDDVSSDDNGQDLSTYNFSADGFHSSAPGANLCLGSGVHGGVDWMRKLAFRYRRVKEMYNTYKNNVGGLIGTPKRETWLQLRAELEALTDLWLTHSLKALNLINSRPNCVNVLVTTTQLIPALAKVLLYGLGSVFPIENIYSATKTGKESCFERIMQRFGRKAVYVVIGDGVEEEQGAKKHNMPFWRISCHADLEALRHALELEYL
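Eya2 (0.2 uM) preincubated 10 min at ambient with compound, then OMFP substrate added at 50 uM; 10 min reaction in 50 mM HEPES pH 7.5, 50 mM NaCl, 5 uM MgCl2, 0.05% BSA, 1 mM DTT. Fluorescence read at Ex 485/Em 525 nm.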
MmCpn inh: inhibitors of Methanococcus maripaludis chaperonin TRiC (MmCpn) | Potency, µM (top dose mostly 76.9 µM), actives largely listed as inhibitors | 330,000 compounds, 0.031% hits | purified Mm-Cpn ATPase, ADP Transcreener TR-FRET; also: nearly all actives have a fitted effect of over 80% in size
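Compound-treated chaperonin, 25 nM final, turns over 10 uM ATP at 37°C for 30 min following a 10 min preincubation; ADP generated competes with ADP-d2 for Eu-cryptate antibody, lowering FRET.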
a7 integrin act: activates integrin-mediated alleviation for muscular dystrophy | alpha7betagal myoblasts, beta-gal FDG fluorescence, 48 h | AID 624291 | 350,000 compounds, 0.064% hits | Potency, µM (titrated, usually from 38.3 µM), hits mostly activators; also: nearly all actives have a fitted effect of over 60% in size
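alpha7betagal+/- myoblasts (passage 13, 250/well) treated 48 h at 37C with compounds at 1:260 dilution of DMSO stock. Lysed, then beta-galactosidase activity read as FDG fluorescence (ex 480/em 540) after 30 min, with pre-read for autofluorescence.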
p53 reactivator: mutant p53 re-activation in reporter cells. Potency, µM (titrated, usually from 92.2 µM), actives largely listed as activators. H1299 p53-A138V BP100-luciferase reporter, luminescence, 24 h. 320,000 compounds, 0.063% hits; also: nearly all actives have a fitted effect of over 45% in size
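p53-null H1299 cells stably carrying temperature-sensitive p53-A138V and a BP100-luciferase reporter were pinned with compounds (4-point, 1:5 series) and held 24 hrs at 37 deg C. Luminescence was read 10 min after detection reagent.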
USP2a inh: inhibitors of human ubiquitin-specific protease USP2a | O75604 | USP2 core, Ub-CHOP2 coupled fluorogenic reporter, 485/531 | Potency, µM (highest dose often 38.3 µM), usual class: inhibitors | 330,000 compounds, 0.01% hits | AID 463254
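USP2 core (10nM final) preincubated 30min RT with compound in 20mM Tris-HCl pH 8.0, 2mM CaCl2, 2mM beta-mercaptoethanol, 0.05% CHAPS; 25nM Ub-CHOP2 plus 25nM reporter substrate added, fluorescence (Ex485/Em531) read after 60min.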
Hits are given with their value; – = inactive; ? = inconclusive; · = no result given; ! = not active in a repeat; [ ] = another dose, or the depositor's remark. Many of the other results were omitted from the sample, so hits are more common in it than they were. Unless noted, calls follow the shape of the dose curve; as a rule, active = well fitted curve in the direction sought with a large enough effect; inconclusive = small, poorly fitted or top-dose-only effect, or another doubt; inactive = no such curve, though single readings can be large; an effect the other way counts as inactive or inconclusive.

SMILES	ClpP mod	Eya2 phos inh	MmCpn inh	a7 integrin act	p53 reactivator	USP2a inh
COc1cc2c(cc1OC)-c1cc(NC3CC3)nc(=O)n1CC2	–	–	–	–	–	–
NC(=O)c1c(NC(=O)C2COc3ccccc3O2)sc2c1CCN(Cc1ccccc1)C2 (centres undefined)	·	–	–	–	–	–
CN1CCN(c2nc(-c3cccnc3)nc3scc(-c4ccccc4)c23)CC1	·	–	–	–	–	–
COc1ccc(/C=C/C(=O)Nc2cccc(S(=O)(=O)N3CCOCC3)c2)cc1OC	28.2µM	–	–	–	–	–
COc1cccc2[nH]c3c(N4CCc5ccccc5C4)ncnc3c12	·	–	–	–	–	–
CCOc1ccc(OCC)c(NC(=O)C2CCCN(S(=O)(=O)c3cc(Br)cc4c3N(C(=O)CC)CC4)C2)c1 (centres undefined)	–	·	·	·	·	·
Cc1ccc2cc3c(N)c(C(=O)Nc4c(C)[nH]c(=O)[nH]c4=O)sc3nc2c1	15.8µM	–	–	–	–	–
COC(=O)c1c(NC(=O)c2ccco2)sc2c1CCC2	–	–	–	–	–	–
CCOC(=O)Cn1c(C)nc2c(C(=O)OCC)sc(C)c2c1=O	32µM	–	–	–	–	–
O=C(Nc1ccc(OCC(=O)N2CCOCC2)cc1)Nc1cccc(Cl)c1	11µM	–	–	–	–	–
CC(C)Oc1ccccc1-c1nc(SCC(=O)c2ccc(F)cc2)n[nH]1	–	·	·	·	·	·
CCOC(=O)c1[nH]c2ccc(OC)cc2c1NC(=O)NC(C)C	18µM	–	–	–	–	–
N=C(N)SCCc1cccc(CCSC(=N)N)c1	–	·	·	·	·	·
COCCn1c(-c2ccc(Cl)cc2Cl)nc2c(c(=O)c3ccccc3n2C)c1=O	14µM	–	–	–	–	–
C1=Cc2ccccc2/C1=C/c1ccc2c(c1)OCO2	–	·	·	·	·	·
CC(C)C(NS(=O)(=O)c1ccccc1)C(=O)OCc1cc([N+](=O)[O-])cc2c1OCOC2 (centres undefined)	32µM	–	–	–	–	–
C=CCn1c(COc2cccc3ccc(C)nc23)nnc1SCC(=O)O	35.5µM	·	·	–	·	·
O=C(NCc1ccco1)c1c[nH]c2ccc(S(=O)(=O)N3CCOCC3)cc2c1=O	32µM	–	–	–	–	–
CCOP(=O)(OCC)C(NC(=O)Nc1ccc(Cl)c(Cl)c1)C(N)=O (centres undefined)	15.8µM	–	–	–	–	–
C#CCOCCOCCOCCNc1nc(N2CCN(C(=O)CCCCCCCCCCNC(=O)[C@H](CCCCN)n3cc(C)nn3)CC2)nc(N2CCN(C(=O)CCCCCCCCCCNC(=O)[C@@H]([C@H](C)CC)n3cc(CCCCCN)nn3)CC2)n1	·	–	–	·	–	?
Cc1ccc2nc3c(cc(C#N)c(=O)n3-c3nccs3)c(=O)n2c1	2.51µM	–	–	–	–	–
O=C(Nc1nnc(C2CCCCC2)s1)C1CCN(C(=O)c2ccco2)CC1	–	·	·	·	·	·
Cc1ccccc1Cn1ccc(NC(=O)CCSc2nc(-c3ccco3)cc(C(F)(F)F)n2)n1	28µM	–	–	–	–	–
O=C(Nc1cccc(Cl)c1)N1CCN2C(=O)c3ccccc3C12c1ccccc1 (centres undefined)	16µM	–	–[15.4 µM]	–	–	–
CCOC(=O)C1CCCN(CC(=O)Nc2c(C(=O)OC)[nH]c3ccc(C)cc23)C1 (centres undefined)	32µM	–	–	–	–	?
SMILES	ClpP mod	Eya2 phos inh	MmCpn inh	a7 integrin act	p53 reactivator	USP2a inh
CCOC(=O)Cc1csc(NC(=S)NC(=O)c2cc(OC)c(OC)c(OC)c2)n1	–	–	–	3.55µM	–	–
CCCc1cc(=O)n2[nH]c(-c3ccc(C)cc3)cc2n1	14.1µM	–	–	–	?	–
CC(NC(=O)c1ccccc1[N+](=O)[O-])C1CC2CCC1C2 (centres undefined)	25.1µM	–	–	–	?	–
O=C(CNC(=O)c1cccc(F)c1)N/N=C/c1cc(Br)ccc1OCc1ccccc1	–	–	–	10µM	–	–
O=C(CCC(=O)N1CCN(c2cccc(Cl)c2)CC1)c1cccs1	·	–	–	–	–	–
O=C(N/N=C/c1ccc(Cl)cc1)c1cc2c(s1)-c1ccccc1CC2	28µM	–	–	–	–	–
O=C(O)c1cnn(-c2nc(-c3ccc(Cl)cc3)cs2)c1C(F)(F)F	·	–	–	–	?	–
COc1ccccc1N1CCN(CCNC(=O)Nc2cccc(C)c2C)CC1	32µM	–	–	–	–	–
Cc1cc(N(C)C)cc(C)c1/C=C/c1ccnc2ccccc12	–	·	·	·	·	·
CCCCc1nc(NCCNC(=O)c2ccco2)c(C#N)c2c1CSC(C)(C)C2	25µM	–	–	–	–	–
CCNc1cc2n(c(=O)n1)CCc1cc(OC)c(OC)cc1-2	28µM	–	–	–	–	–
Cc1ccc(/C=C/c2nnc(-c3ccccc3)o2)cc1	32µM	–	–	–	–	–
CCCn1c(=O)[nH]c(=O)c2c1nc(-c1ccc(OC(F)(F)C(F)C(F)(F)F)cc1)n2CCOC (centres undefined)	28µM	–	–	–	–	–
Cc1ccc(C(=O)Nc2sc3c(c2C(=O)O)CCCCC3)o1	–	–	–	–	–	–
CCN1C2=NCCCN2c2cc(C)c(C)cc21	28.2µM	–	–	–	–	–
COc1cc2nc(N3CCN(C)CC3)nc(NC3CCN(Cc4ccccc4)CC3)c2cc1OC	–	·	·	·	·	·
O=C(CNC(=O)C(c1ccccc1)c1ccccc1)OCC(=O)c1ccc2ccccc2c1	–	·	·	·	·	·
Cc1cccc(C(=Cc2ccc([N+](=O)[O-])cc2)C(=O)O)c1	–	·	·	–	·	·
NC(=O)CSc1nnc(-c2cc(-c3cccs3)nc3ccccc23)o1	25.1µM	–	–	–	–	–
Clc1ccccc1-c1nnc(-c2cccs2)o1	·	–	–	?	?	–
COc1ccc(-c2sc3ccc(N4CCOCC4)cc3c2C#CC2(O)CCCCC2)cc1	25µM	–	–	–	–	–
CCCCCCCCCCCCCCCCCCN(CCCCCCCCCCCCCCCCCC)c1ccc(/C=C/c2ccc(C=O)cc2)cc1	–	·	·	·	·	·
O=C(CSc1nnc(-c2ccco2)n1-c1ccccc1)NCC1CCCO1 (centres undefined)	32µM	–	–	–	–	–
O=C(CSc1nc2ccccc2o1)N1N=C(c2cccs2)CC1c1ccc(F)cc1 (centres undefined)	31.6µM	–	–	–	–	–
COC(=O)CN1C(=S)N(c2ccc(Cl)cc2)C(=O)C1CC(=O)Nc1ccccc1 (centres undefined)	13µM	–	–	–	–	–
SMILES	ClpP mod	Eya2 phos inh	MmCpn inh	a7 integrin act	p53 reactivator	USP2a inh
COc1ccccc1OCC(=O)Nc1ccc(-c2nnc(-c3ccco3)o2)cc1	–	–	–	–	–	–
CCOC(=O)c1cc2c(=O)n3ccccc3nc2n(C(C)C)c1=NC(=O)c1ccncc1	28.2µM	–	–	–	–	–
CCOC(=O)c1cnn(-c2nc(-c3ccccc3F)cs2)c1C(F)(F)F	35µM	–	–	–	–	–
COc1ccc(-c2oc(=O)c3cc(OC)c(OC)cc3c2-c2cc(F)cc(OC)c2)cc1	20µM	–	–	–	–	–
Cc1ccc(S(=O)(=O)n2nc(-c3ccccc3)nc2NCc2ccccc2Cl)cc1	–	·	·	·	·	·
CCOc1ccc2[nH]c(C)c(CN(C)C)c(=O)c2c1	16µM	–	–	–	–	–
CCOC(=O)c1cc2c(=O)n3ccccc3nc2n(Cc2ccco2)c1=NC(=O)c1cccc(C)c1	–	·	·	·	·	·

High-throughput results: PubChem BioAssay, National Center for Advancing Translational Sciences (NCATS)
